Test results as given in PubChem BioAssay AID1240 (Sanford-Burnham Center for Chemical Genomics, 2008).
The campaign covered roughly 50,000 compounds. About 800 (1.6%) showed an effect of 50% or more. What follows is part of a selection rich in strong results, with near analogues and random picks from the rest.

These compounds were tested against Bcl-2-like protein 10 (Homo sapiens) (UniProt Q9HD36) (assay: TR3 peptide-Bcl-B binding displacers, biochemical primary FP assay, phenotype converters (AID 1240;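 note: 0% = Bcl-B with tracer peptide and DMSO and 100% = tracer peptide lacking Bcl-B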)). Details: GST-Bcl-B / FITC-TR3 peptide fluorescence polarization; stronger effect = higher value; compound at 3.75 mg/L.
Bcl-2-like protein 10 (Homo sapiens), sequence (Q9HD36 whole entry, looked up): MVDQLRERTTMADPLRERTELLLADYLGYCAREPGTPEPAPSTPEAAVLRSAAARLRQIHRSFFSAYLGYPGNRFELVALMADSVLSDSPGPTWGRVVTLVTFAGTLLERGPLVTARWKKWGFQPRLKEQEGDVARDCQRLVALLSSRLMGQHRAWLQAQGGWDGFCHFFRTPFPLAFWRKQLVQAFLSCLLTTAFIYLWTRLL

SMILES	displacement
O=c1c2ccccc2nc(-c2cccs2)n1-c1ccccn1	19.3%
Cc1ccc(NC(=O)C2C(C)(C)C2(C)C)cc1C	6.9%
Cc1cc(/C=C2\C(=O)NC(=O)N(c3cccc(Br)c3)C2=O)c(C)n1C	126%
O=C1NC(=S)NC(=O)C1=Cc1ccc(-c2ccc([N+](=O)[O-])cc2Br)o1	29%
O=C1NC(=O)C(=Cc2ccc(-c3cc([N+](=O)[O-])ccc3O)o2)C(=O)N1	109%
CC1(C)C(C(=O)Nc2cccc3ccccc23)C1(C)C	3.9%
Cc1cc([N+](=O)[O-])ccc1-c1ccc(/C=C2/C(=O)NC(=O)N(C)C2=O)o1	11.4%
CCOc1cc(C)cc2oc(=O)c3c(c12)CCC3	-1.5%
CCC(C)N1CCN(C(=O)COc2ccc(Cl)cc2)CC1 (stereo unspecified)	9.2%
Cc1cc(/C=C2/C(=O)NC(=O)N(C)C2=O)c(C)n1-c1ccccc1	49.3%
Cc1cc(C)cc(N2C(=O)NC(=O)/C(=C\C=C\c3ccccc3)C2=O)c1	42.9%
Cc1ccc(/C=C2/C(=O)NC(=O)N(c3ccc(Cl)cc3)C2=O)o1	36.2%
O=C(Cn1c[n+]([N-][N+](=O)[O-])cn1)N1CCN(C(=O)Cn2c[n+]([N-][N+](=O)[O-])cn2)CC1	15%
Cc1cc(C=C2C(=O)NC(=S)NC2=O)c(C)n1C	6.6%
O=[N+]([O-])N=C1NC(OCc2ccccc2)C(OCc2ccccc2)N1 (stereo unspecified)	1.4%
COc1ccccc1OCCn1cc(C=C2C(=O)NC(=O)NC2=O)c2ccccc21	38.7%
COC(=O)C1C2C(=O)N(c3ccc([N+](=O)[O-])cc3)C(=O)C12c1ccc(C)cc1 (stereo unspecified)	-32.2%
Cc1cccc(N2C(=O)NC(=O)/C(=C/c3ccc(-c4ccc([N+](=O)[O-])cc4C)o3)C2=O)c1	76.7%
O=[N+]([O-])c1ccc(CCNC2CCCCC2)cc1	3.9%
O=C1NC(=S)N(c2ccc(Br)cc2)C(=O)/C1=C/c1ccc(-c2ccccc2C(=O)O)o1	19.2%
CN1C(=O)NC(=O)/C(=C/c2ccc(-c3ccc([N+](=O)[O-])cc3Br)o2)C1=O	-9.1%
Cc1cc(-c2ccc(C=C3C(=O)NC(=O)NC3=O)o2)ccc1[N+](=O)[O-]	13.1%
O=C1NC(=S)NC(=O)C1=Cc1ccc(-c2cc(Cl)c([N+](=O)[O-])cc2Cl)o1	19.3%
CCOC(=O)c1ccc2c(c1)n(Cc1ccccc1)c(C)[n+]2CC	-14.9%

SMILES	displacement
Cc1cc(C=C2C(=O)NC(=O)NC2=O)c(C)n1C1CCCCC1	124%
CN1C(=O)C(=Cc2cccc(OCCOc3ccc([N+](=O)[O-])cc3)c2)C(=O)N(C)C1=O	6.4%
Cc1ccc(-n2c(C)cc(/C=C3/C(=O)NC(=O)N(C)C3=O)c2C)cc1	-10.4%
CCNc1cc2oc(=O)cc(C(F)(F)F)c2cc1C	105%
O=Cc1cn(Cc2cccc3ccccc23)c2ccccc12	-2.4%
O=C1c2ccccc2-c2onc3c(Br)cc(N4CC4)c1c23	178%
Cc1ccc(-n2c(/C=C3/C(=O)Nc4ccc(Br)cc43)nc3ccccc3c2=O)cc1	4.3%
O=c1[nH]c(=O)n(Cc2ccccc2)c(O)c1C=C1C=Nc2ccccc21	8.6%
C=CCN1C(=O)NC(=O)/C(=C/c2ccc(-c3cc([N+](=O)[O-])ccc3Cl)o2)C1=O	84.3%
O=C1NC(=O)C(=Cc2ccc(N3CCOCC3)cc2)C(=O)N1	78.9%
Cc1cc(C)cc(N2C(=O)NC(=O)/C(=C\c3cc(C)n(C)c3C)C2=O)c1	90.5%
Cc1cc(/C=C2\C(=O)NC(=O)N(c3ccc(Cl)cc3)C2=O)c(C)n1C	1.7%
COc1cc(C=C2C(=O)NC(=O)NC2=O)ccc1OCc1ccc(C(=O)O)cc1	0.6%
Cc1cc(C=C2C(=O)NC(=S)NC2=O)c(C)n1-c1ccc(Cl)cc1	36.9%
COC(=O)N1[C@H](c2ccccc2)[C@@H]1c1ccccc1	11.9%
CCn1cc(C=C2C(=O)NC(=S)NC2=O)c2ccccc21	136%
Cc1ccc(N2C(=O)NC(=O)/C(=C\c3ccc(-c4ccc(Cl)c(C(=O)O)c4)o3)C2=O)cc1	6.3%
O=C(CNS(=O)(=O)c1ccccc1)Nc1ccc(Br)cc1C(=O)c1ccccc1	12%
Cc1cc([N+](=O)[O-])c(C)cc1-c1ccc(C=C2C(=O)NC(=O)NC2=O)o1	8.4%
CCc1ccccc1N1C(=O)NC(=O)/C(=C\c2cc(C)n(C)c2C)C1=O	87.7%
C=CCOc1ccc(/C=C2\C(=O)NC(=O)N(CC=C)C2=O)cc1OC	10.9%
Nc1ccc(Br)cc1C(=O)c1ccc(Cl)cc1Cl	10%
C=CCn1cc(C=C2C(=O)NC(=O)NC2=O)c2ccccc21	16.3%
O=C(N/N=C1/CN2CCC1CC2)c1ccc(O)cc1	17.8%

SMILES	displacement
COc1ccc(CN2CCN(Cc3cc(Br)ccc3O)CC2)cc1	13.1%
Cc1cc(C)cc(-n2c(C)cc(C=C3C(=O)NC(=O)NC3=O)c2C)c1	13.1%
Cc1nc2ccc(I)cc2c(=O)n1-c1ccc([N+](=O)[O-])cc1Cl	13%
CC(C)CCn1c(=O)c(C(=O)Nc2ccc(I)cc2)c(O)c2ccccc21	7.1%
Cc1ccc(N2C(=O)NC(=O)/C(=C\C=C\c3ccccc3)C2=O)cc1	21.4%
C(=NCCCN1CCOCC1)c1c[nH]c2ccccc12	2.6%
O=C1NC(=S)NC(=O)C1=Cc1cccc(OS(=O)(=O)c2ccc3ccccc3c2)c1	3.4%
O=C1NC(=O)N(c2cccc(Br)c2)C(=O)/C1=C/c1ccc(-c2ccc(C(=O)O)cc2)o1	-56.7%
O=C1NC(=O)N(c2ccccc2Cl)C(=O)C1=Cc1ccccc1	12.8%
CN1C(=O)NC(=O)/C(=C/c2ccc(-c3ccc([N+](=O)[O-])cc3)o2)C1=O	3.6%
COc1ccc(N2C(=O)NC(=O)/C(=C/c3cn(CC(=O)Nc4ccccc4)c4ccccc34)C2=O)cc1	88.8%
COc1cccc(/C=C2/C(=O)NC(=O)N(c3cccc(C)c3)C2=O)c1O	3.1%
O=C1NC(=O)N(c2ccc(Cl)cc2)C(=O)/C1=C\c1cc(Br)cc(Cl)c1O	4.8%
O=C(Nc1ccc(Br)cc1C(=O)c1ccccc1)c1ccc(F)cc1	8.4%
O=C1c2ccccc2NC(c2ccccc2F)N1c1ccccc1 (stereo unspecified)	-0.3%
Cc1ccc(-n2c(/C=C/c3ccc(O)c(O)c3)nc3ccccc3c2=O)cc1	54.7%
CCC1CN(C)CCC1(O)c1ccccc1 (stereo unspecified)	-6.1%
Cc1ccc(N2C(=O)NC(=O)/C(=C\c3ccccc3OCc3ccc(C(=O)O)cc3)C2=O)cc1	-9.2%
O=C(Cn1c[n+]([N-][N+](=O)[O-])cn1)Nc1ccc(NC(=O)Cn2c[n+]([N-][N+](=O)[O-])cn2)cc1	59.6%
CN1C(=O)C(=Cc2ccc(-c3cc(C(=O)O)ccc3Cl)o2)C(=O)N(C)C1=O	-2.5%
O=c1[nH]c(=O)n(-c2ccccc2)c(O)c1N=Nc1ccc(Br)cc1	120%
O=c1c2ccccc2nc(/C=C/c2ccc(O)c(O)c2)n1-c1ccccc1	1.9%
COc1ccc(OCC(=O)Nc2ccc(Br)cc2C(=O)c2ccccc2)cc1	-8.4%
